Compounds with a hit are over-represented: about 2.9% of the library has one in this group of screens.
GRK2 aptamer HTS = human GRK2 inhibition via aptamer displacement | inhibition of aptamer binding, % at 10 µM | AID 488847 | 330,000 compounds, 0.59% hits | P25098 | bead flow cytometry, FAM-aptamer displacement from GRK2;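 active means inhibition of aptamer binding above 40%, roughly 3 SD of noise, on plates passing a quality check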;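 further: median bead fluorescence of bound FAM aptamer so fluorescent compounds give negative values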
Target sequence (P25098 whole entry, looked up): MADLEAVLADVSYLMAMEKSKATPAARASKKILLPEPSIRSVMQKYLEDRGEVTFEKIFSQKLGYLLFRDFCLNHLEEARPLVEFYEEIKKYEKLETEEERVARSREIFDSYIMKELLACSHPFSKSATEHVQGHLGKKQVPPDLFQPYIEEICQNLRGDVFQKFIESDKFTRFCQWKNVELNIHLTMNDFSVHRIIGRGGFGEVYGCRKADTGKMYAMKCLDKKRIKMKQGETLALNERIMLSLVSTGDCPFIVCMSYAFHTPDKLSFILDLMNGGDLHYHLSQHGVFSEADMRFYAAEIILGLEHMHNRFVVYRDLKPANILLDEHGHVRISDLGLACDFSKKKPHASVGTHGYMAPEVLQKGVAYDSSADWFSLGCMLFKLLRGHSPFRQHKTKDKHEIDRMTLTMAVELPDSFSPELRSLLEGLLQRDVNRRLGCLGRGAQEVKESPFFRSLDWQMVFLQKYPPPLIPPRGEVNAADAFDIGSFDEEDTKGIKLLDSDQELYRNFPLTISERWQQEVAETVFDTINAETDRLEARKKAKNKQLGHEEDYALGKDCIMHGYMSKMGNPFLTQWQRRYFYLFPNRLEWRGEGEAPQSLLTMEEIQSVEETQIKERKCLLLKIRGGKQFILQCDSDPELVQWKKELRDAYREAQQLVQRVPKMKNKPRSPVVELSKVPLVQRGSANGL
PP1 inh = PP1-alpha (human) inhibition in PP5 counter-screen | purified PP1alpha, OMFP fluorescence | AID 2235 | 320,000 compounds, 0.9% hits | inhibition, % at 6.7 µM | P62136;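 active means inhibition above the mean inhibition of all tested compounds plus 3 SD, computed separately for each screening campaign, cut at about 15% in these data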
NadD inh = NadD (S. aureus) enzyme inhibition | AID 602399 | inhibition, % at 20 µM | purified NadD enzyme, colorimetric absorbance read-out | 360,000 compounds, 0.78% hits; in the data active means inhibition above about 26%
B2AR ag = human beta-2 adrenergic receptor agonism by FAP; Am2.2-beta2AR cells, FAP receptor internalization, flow cytometry; response, % (no concentration beside the values); AID 504454; 340,000 compounds, 0.43% hits;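 active means response above a set limit, near 3 SD of response in nonfluorescent compounds, cut at about 42% in these data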
Exocytosis inh = blocks lytic granule exocytosis | TALL-104 LAMP-1 surface exposure, flow cytometry; cells stimulated with thapsigargin and PMA | inhibition, % at 10 µM | 360,000 compounds, 0.66% hits | AID 651702;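 active means inhibition above about 55%, limit read from the data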
NadD inh conf = NadD (S. aureus) inhibition, single concentration confirmation; shares compounds with NadD inh; purified S. aureus NadD, colorimetric enzyme assay; inhibition, % at 20 µM; 2,000 compounds, 13% hits; in the data active means inhibition mostly above about 42%, no sharp cut-off; inactive means mostly below about 42%
Numbers without * were called inactive; . = no result given.

SMILES	GRK2 aptamer HTS	PP1 inh	NadD inh	B2AR ag	Exocytosis inh	NadD inh conf
Nc1c(C(=O)O)sc2nc(-c3ccccc3)cc(-c3ccc(F)cc3)c12	2	6	35*	9	3	26
Cc1cc2cc(CN(Cc3cccs3)C(c3nnnn3C(C)(C)C)C(C)C)c3nnnn3c2cc1C (centres undefined)	.	.	31*	2	-3	3
COc1ccc(/C=C2\SC(=O)N(CCC(=O)Nc3ccccc3)C2=O)cc1OC	0	-3	1	10	-3	.
COC(=O)CCC(=O)c1oc2ccccc2c1NC(=O)CCCN1C(=O)c2ccccc2C1=O	4	1	3	2	-1	.
C=C(C)CSc1[nH]c(=O)cc(C)c1C#N	1	0	1	-9	5	.
O=C(CC1(O)C(=O)Nc2ccccc21)c1ccc(-n2cccc2)cc1 (centres undefined)	1	-1	4	-10	1	.
N=c1c(S(=O)(=O)c2ccc(Br)cc2)cc2c(=O)n3ccccc3nc2n1Cc1ccccc1	0	1	32*	-17	27	30
O=[N+]([O-])c1cc2oc3c(c2c(C=NCc2ccccc2)c1O)CCCC3	7	-1	22	-36	12	.
CCOc1ccc(NS(=O)(=O)c2ccc(Cl)c(N=Nc3c(O)[nH]c(=S)[nH]c3=O)c2)cc1Br	.	.	39*	.	-5	63*
CCc1ccccc1NC(=O)c1nnn(CC(=O)Nc2cccc(C)c2)c1N	4	4	-3	-9	3	.
O=S(=O)(Nc1ccc2ccccc2n1)c1ccccc1	1	-5	-2	-1	0	.
Cc1c(C(=O)NCC(c2ccco2)N(C)C)oc2c(Cl)cccc12 (centres undefined)	1	-3	-4	18	4	.
COC(=O)c1sc(-c2ccc(C(C)(C)C)cc2)cc1NC(=O)CSCC(=O)O	0	7	3	4	10	.
CCOC(=O)c1c(NC(=O)CSc2nc3cc(Cl)ccc3c(=O)n2Cc2ccco2)sc(C(=O)N(C)C)c1C	0	12	39*	17	0	8
CC1CC2=C(NC(=S)NC2c2ccccc2F)/C(=C/c2ccccc2F)C1 (centres undefined)	2	4	32*	6	8	23
O=[N+]([O-])c1cccc(C2(O)COc3ccccc3O2)c1 (centres undefined)	1	0	-4	7	-4	.
O=C(NNC1CC(=O)N(c2ccccc2)C1=O)c1cccnc1 (centres undefined)	0	-2	-8	-4	4	.
O=C(OCC(=O)c1ccc(Cl)cc1Cl)c1ccc2c(c1)C(=O)N(c1cccc3ncccc13)C2=O	0	-3	43*	1	-3	7
Cc1csc(N=Cc2ccc([N+](=O)[O-])o2)n1	.	.	36*	.	5	22
CC(C)C[C@H]1CN([C@@H](Cc2ccccc2)CN2CCC[C@H]2CN2C(=O)C(=O)NC[C@@H]2Cc2ccc(O)cc2)C(=O)C(=O)N1CC1CCCCC1	.	.	31*	.	-2	40
CCOc1ccc(-c2nnc(NC(=O)c3ccc(OCC(C)C)c(OC)c3)o2)cc1	0	4	37*	2	-1	5
O=C(Nc1ccc(S(=O)(=O)N2CCOCC2)cc1)c1ccc(F)cc1	4	1	-3	0	-1	.
O=C1N/C(=N\N=C\c2ccc3ncccc3c2)SC1Cc1ccc(SC(F)F)cc1 (centres undefined)	0	5	33*	-11	-1	10
Cc1ccc2oc(=O)c3cc(C(=O)NCCCN4CCCCCC4)sc3c2c1	0	4	37*	17	21	-8
CC(C)(C)S(=O)N1Cc2cc(C(=O)O)nc(-c3cccc(-c4cc5ccccc5o4)c3)c2[C@H]1CCO (some centres undefined)	.	.	14	.	-2	.
COC(=O)c1c(NC(=O)C2SC(=NC3CCCCC3)C(C(N)=O)=C2N)sc2c1CCCC2 (centres undefined)	1	-1	38*	-5	-3	7
CCCCOc1cccc(C2/C(=C(\O)c3ccc4c(c3)OCCO4)C(=O)C(=O)N2CCN2CCOCC2)c1 (centres undefined)	0	3	47*	4	-2	46
NC(=O)CC(NC(=O)Cc1cccc2ccccc12)c1ccc(N2CCCCCCC2)c([N+](=O)[O-])c1 (centres undefined)	0	8	3	-2	10	.
COc1cccc(-c2nnc(NC(=O)c3ccc4ncsc4c3)o2)c1	1	14	31*	30	15	8

Screens (PubChem)
